High-throughput results as filed in PubChem BioAssay.
GLP1R ag – qHTS of GLP-1 Receptor Agonists. Glucagon-like peptide 1 receptor (Homo sapiens), P43220. HEK293 GLP-1R CRE-luciferase, luminescence, 4-6 h; cells express a hypersensitive GLP-1R form. Potency, µM (top dose mostly 45.6 µM), without a hit: at the highest dose activation, hits mostly activators. 380,000 tested, 0.007% active; also: % of control where 0% means no effect
Target sequence (P43220 whole entry, looked up): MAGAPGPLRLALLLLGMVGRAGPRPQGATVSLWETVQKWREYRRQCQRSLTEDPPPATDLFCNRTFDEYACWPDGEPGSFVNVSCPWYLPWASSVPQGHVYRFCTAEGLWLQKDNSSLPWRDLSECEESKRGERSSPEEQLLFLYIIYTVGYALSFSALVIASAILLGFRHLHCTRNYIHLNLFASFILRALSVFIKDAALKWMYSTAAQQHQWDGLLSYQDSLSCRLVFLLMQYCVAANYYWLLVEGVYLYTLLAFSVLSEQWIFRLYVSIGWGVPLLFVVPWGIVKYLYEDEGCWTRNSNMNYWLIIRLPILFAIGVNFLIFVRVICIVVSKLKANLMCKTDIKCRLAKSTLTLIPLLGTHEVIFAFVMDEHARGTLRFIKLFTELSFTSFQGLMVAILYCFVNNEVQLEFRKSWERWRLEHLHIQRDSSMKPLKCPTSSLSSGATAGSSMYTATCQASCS
GLP-1R inv ag – qHTS of GLP-1 Receptor Inverse Agonists (Inhibition Mode); AID 624417, 2012; HEK293 GLP-1R CRE-luciferase, luminescence, 24 h; GLP-1R form is constitutively active; Glucagon-like peptide 1 receptor (Homo sapiens), P43220; 410,000 tested, 1.6% active; Potency, µM (highest dose often 38.3 µM), for inactives: at the top dose activity change, negative = inhibition, most hits filed as inhibitors; also: % is scaled to controls: 0 for no effect and ±100 for the full control effect; nearly all actives have a fitted effect of over 55% in size
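Cells are plated, allowed 12 hours at 37 deg C, then treated with compounds for 24 hr before luciferase detection reagent is added and luminescence is read after 12 min at room temperature. The HEK293 line carries constitutively active GLP-1R with a cAMP-responsive reporter.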
ClpP mod – qHTS Assay for Activators of ClpP | purified B. subtilis ClpP, FRET peptide cleavage, 20 min | Potency, µM (titrated, usually from 57.5 µM), for inactives: at the top dose activity change, negative = active | AID 651965, 2013 | 340,000 tested, 1.9% active; active = well fitted falling curve with a large enough effect; inconclusive = small, poorly fitted or top-dose-only effect; inactive = no such curve, though single readings can be large or run the other way; also: the source files actives as falling curves though it sought activators and does not explain the sign; nearly all actives have a fitted effect of over 65% in size
Target sequence (P80244 whole entry, looked up): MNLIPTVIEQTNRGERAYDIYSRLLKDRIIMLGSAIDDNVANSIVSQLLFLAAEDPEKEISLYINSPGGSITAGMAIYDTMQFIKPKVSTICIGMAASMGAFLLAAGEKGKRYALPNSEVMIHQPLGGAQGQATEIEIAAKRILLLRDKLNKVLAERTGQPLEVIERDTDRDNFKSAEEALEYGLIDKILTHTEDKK
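FRET quenching reversal measured ClpP activation: 10 microg/mL B. subtilis ClpP at pH 8 with the FRET-FV decapeptide, read at 430 nm after 320 nm excitation. The 20-min minus 0-min signal was scaled between DMSO/no-enzyme wells and ADEP (5.8 microM final).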
GLP1R cytotox – qHTS of GLP-1 Receptor Inverse Agonists: Cytotox Screen. Potency, µM (titrated, usually from 38.3 µM), without a hit: top-dose activity change, negative = inhibition, actives largely listed as inhibitors. 410,000 tested, 0.13% active. HEK293 cAMP-luciferase reporter cells, luminescence, 24 h;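 also: loss of luciferase light is scored as toxicity; % is scaled to controls: 0 for no effect and ±100 for the full control effect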
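Luminescence readout: signal drop marks cytotoxicity. Plated cells grew 12 h at 37 °C, 5% CO2, received 23 nL compound for 24 h, then got luciferase reagent, read after 12 min at RT.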
* hit, by the source's call; ? = inconclusive; nt = not tested or not shown; [ ] = dose if it differs, or a comment. An excerpt weighted towards active compounds, which were near 3.2% of everything screened. Unless noted, calls follow the shape of the dose curve; as a rule, active = well fitted curve in the direction sought with a large enough effect; inconclusive = small, poorly fitted or top-dose-only effect, or another doubt; inactive = no such curve, though single readings can be large; an effect the other way counts as inactive or inconclusive. Potency is read from the fitted curve at half-maximal effect.

SMILES	GLP1R ag	GLP-1R inv ag	ClpP mod	GLP1R cytotox
Cc1ccc(-n2nc(CO)c(C(=O)NCc3cccs3)n2)cc1	nt	-17%	?	-1%
CC(=O)c1c(C)oc2c1cc(NS(=O)(=O)c1ccc(C(C)(C)C)cc1)c1ccccc12	nt	11µM*	0%	-9%
Cc1c(Cl)cccc1-n1ncc(C(=O)N2CCN(C)CC2)c1C1CCN(C(=O)OC(C)(C)C)CC1	nt	0%	-1%	-1%
COc1ccc(C(=O)N2c3ccc(C)cc3C(C)(c3ccccc3)CC2(C)C)cc1 (centres undefined)	nt	10µM*	-6%	6%
COC(=O)c1sc2nc(C)cc(C)c2c1N	7%	85%	nt	30%
CCOC(=O)c1ccc(Cl)c(NC(=O)c2ccc(-c3ccccc3)cc2)c1	-3%	8%	-1%	2%
O=C(Nc1ccc2oc(-c3ccccc3Cl)nc2c1)c1ncn[nH]1	-4%	0%	-29%	-33%
CCOC(=O)COc1ccc(Br)cc1/C=C/c1[nH]c(=O)[nH]c(=O)c1[N+](=O)[O-]	-6%	10µM*	nt	?
Cc1ccccc1CN(C)C(C)C(=O)Nc1ccccc1F (centres undefined)	14%	8.9µM*	1%	0%
Cc1cc2c(c(=O)n1C)C(Cc1ccccc1)C(C#N)=C(N)O2 (centres undefined)	-8%	4%	28µM*	0%
COc1ccc(NC(=O)c2oc3ccc(S(=O)(=O)N(C)C4CCCCC4)cc3c2C)cc1Cl	nt	1%	28µM*	0%
CC(C)CN(Cc1c(O)ccc2c3c(c(=O)oc12)CCC3)CC(C)C	0%	2%	13µM*	9%
CCOc1ccccc1NC(=O)Cn1c(=O)n(Cc2ccccc2)c(=O)c2c1c1cc(C)ccc1n2C	-2%	13%	?	4%
CCCc1cc(N2CCN(C(=O)c3ccco3)CC2)n2c(nc3ccccc32)c1C#N	-7%	?	35µM*	466%
O=C1Nc2ccccc2-c2nnnn2C1N1CCC(Cc2ccccc2)CC1 (centres undefined)	nt	?	-4%	-3%
COc1c(C(=O)Nc2ccc(Br)cn2)ccc2ccccc12	22%	38%	-17%	-1%
CCOc1ccc(NC(=O)CCS(=O)(=O)c2ccc3nc(C)sc3c2)cc1	nt	11%	1%	-1%
CCCCCn1c(=O)[nH]c2cc(C(=O)NCCN3CCC(C)CC3)ccc2c1=O	-1%	13%	-1%	6%
COc1ccc(-c2ccc(-c3noc(-c4cccc(OC)c4)n3)c(OC)n2)cc1	-5%	0%	3.2µM*	0%
COc1ccc(C2C(C#N)=C(SC)NC3=C2C(=O)CC(C)(C)C3)cc1 (centres undefined)	-1%	-21%	-10%	-18%
CCCn1nc(Oc2nc(SC)nc(N(C)C)n2)ccc1=O	-1%	6%	25µM*	0%
O=C(NCC(c1ccco1)N1CCCCC1)C(c1ccccc1)c1ccccc1 (centres undefined)	5%	11µM*	nt	0%
COc1ccc(NC(=O)CN(C)S(=O)(=O)c2ccc3nc(C)sc3c2)cc1Cl	nt	2%	-4%	-1%
CCCCN1CC(c2nc3ccccc3n2CCCCOc2c(C)cccc2C)CC1=O (centres undefined)	nt	?	-5%	-17%
COc1ccc(CNC(=O)c2cc3oc4ccccc4c3n2C)cc1OC	nt	?	25µM*	-10%
SMILES	GLP1R ag	GLP-1R inv ag	ClpP mod	GLP1R cytotox
Cc1cccc(CSc2nnc(CCCCCNC(=O)OC(C)(C)C)o2)c1	19%	7.1µM*	nt	-1%
Cc1oc2cc(O)ccc2c(=O)c1Oc1ccccc1	2%	-13%	11µM*	0%
CCCCNCCCOc1ccc(C)cc1Br	-8%	?	-6%	-26%
CCCCn1c(=NC(C)=O)c(C#N)cc2c(=O)n3cccc(C)c3nc21	0%	32%	nt	108%
COc1cccc(NC(=O)Nc2cccc(C(=O)O)c2)c1	-3%	2µM*	nt	5%
Cc1cc[n+](-c2nc3ccccc3nc2[N-]S(=O)(=O)c2cccs2)cc1C	3%	31%	8.9µM*	-12%
CCCCCOc1ccccc1CN1C(=O)C(=O)c2cc(C)ccc21	nt	1%	-1%	4%
C/C=C1\NC(=O)[C@H]2CSSCC/C=C\[C@H](CC(=O)N[C@H](C(C)C)C(=O)N2)OC(=O)C(C(C)C)NC1=O (some centres undefined)	2%	nt	nt	nt
C/C(CC(=O)Nc1ccc(Cl)cc1Cl)=N\NC(=O)C(=O)N1CCCC1	4%	-18%	nt	5%
COc1cc(/C=C/c2ccnc3ccccc23)cc(OC)c1OC	nt	nt	-4%	nt
COc1ccc(/C=C/c2ccccn2)cc1	nt	nt	1%	nt
Cc1ccccc1C(=O)N1CCC(C(=O)N2CCCc3ccccc32)CC1	-22%	-10%	1%	-16%
CN(c1ccc(OCC(=O)N2CCN(c3ccc(F)cc3)CC2)cc1)S(=O)(=O)c1cccs1	0%	11µM*	nt	-3%
Cc1cc2n(n1)C(c1ccc(O)cc1)Nc1ccccc1-2 (centres undefined)	47%	-20%	28µM*	3%
Cc1cc(C)nc(Sc2ccc(/C=C(\C#N)C(N)=O)o2)n1	0%	8%	28µM*	-3%[1.53 µM]
COc1cc2c(cc1NC(=S)Nc1cccc(C(F)(F)F)c1)oc1ccccc12	-7%	?	32µM*	-29%
C/C=C/c1ccc(OCCCCOc2ccc(OC)cc2)c(OC)c1	8%	?	?	20%
O=C(CSc1nnc(NC(=O)c2ccc3c(c2)OCO3)s1)NCc1ccco1	-39%	1%[0.307 µM]	4.5µM*	6%[0.307 µM]
CCOC(=O)c1cc2c(=O)n3cccc(C)c3nc2n(CC2CCCO2)c1=NC(C)=O (centres undefined)	8%	3%	1.3µM*	202%
CCN(CC)c1ccc(NC(=O)CCS(=O)(=O)c2cc3c(cc2Cl)NC(=O)CO3)c(C)c1	4%	9%	0%	2%
NC(=O)C1CC2(NC(=O)NC2=O)c2cc(F)ccc2O1 (centres undefined)	6%	nt	nt	nt
Cc1ccc(S(=O)(=O)N(Cc2ccccc2)c2ccccc2C(=O)Nc2ccccc2C(=O)NCc2ccco2)cc1	-5%	5µM*	?	15%
Cc1cn2c(=O)c(S(=O)(=O)NCc3ccc(F)cc3)c(C)nc2s1	nt	6%	32µM*	0%
Clc1ccc(-c2noc(CSc3nnc(-c4ccncc4)n3-c3ccccc3)n2)cc1	1%	?	-2%	2%
CCOC(=O)c1cc(-c2ccc(OC)cc2)n(CCC(=O)NC2CCN(Cc3ccccc3)CC2)c1C	-7%	?	1%	?
